# Hits are enriched below; roughly 3.2% of the tested compounds scored in any of these assays.
# GALK inh: galactokinase (human) inhibition; Purified GALK, Kinase-Glo residual ATP luminescence; Potency, µM (titrated, usually from 57.5 µM), for the others: at the highest dose activity change, negative = inhibition, hits mostly inhibitors; 0.007% of 270,000 active; AID 1868; also: potency is read from the fitted curve at half-maximal effect
#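 ATP-depletion format; final 35 uM ATP, 100 uM D-galactose, 5 nM enzyme; pH 8.0 HEPES/Mg2+ buffer; 60 min RT; luminescence read 10 min after detection reagent.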
# PLK1 PBD inh: PLK1 (human) polo-box domain binding inhibition. Potency, µM, without a hit: max response, negative = inhibition, actives largely listed as inhibitors. P53350. 2.8% of 360,000 active. Plk1 PBD binding of FITC phosphopeptide, fluorescence polarization; also: potency is read from the fitted curve at half-maximal effect; series mostly up to about 57 µM; nearly all actives have a fitted effect of over 65% in size
# VDR inhibitor: blocks the human vitamin D receptor; 0.93% of 400,000 active; P11473; Potency, µM, for inactives: max response, negative = inhibition, usual class: inhibitors; VDR-SRC2-3 peptide fluorescence polarization, 2 h; also: potency is read from the fitted curve at half-maximal effect
# Target sequence (P11473 whole entry, looked up): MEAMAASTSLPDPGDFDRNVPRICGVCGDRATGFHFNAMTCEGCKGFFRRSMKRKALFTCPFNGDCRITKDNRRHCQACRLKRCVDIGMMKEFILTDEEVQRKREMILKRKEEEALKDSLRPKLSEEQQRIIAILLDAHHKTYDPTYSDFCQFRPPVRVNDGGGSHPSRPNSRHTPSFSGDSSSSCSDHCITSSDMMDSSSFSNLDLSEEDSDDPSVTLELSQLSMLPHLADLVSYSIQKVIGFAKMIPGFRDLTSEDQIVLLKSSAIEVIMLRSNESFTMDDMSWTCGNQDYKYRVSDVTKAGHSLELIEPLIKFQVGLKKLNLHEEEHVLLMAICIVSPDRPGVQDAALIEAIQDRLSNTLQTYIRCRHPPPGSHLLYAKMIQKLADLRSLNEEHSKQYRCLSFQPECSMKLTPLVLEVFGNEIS
#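 Measured by FP: displacement of SRC2-3 coactivator peptide from VDR by library compounds, following a two-hour ambient incubation.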
# USP2a inh: blocks human ubiquitin-specific protease USP2a; Potency, µM (series often up to 38.3 µM), for the others: at the top dose activity change, negative = inhibition, actives largely listed as inhibitors; USP2 core, Ub-CHOP2 coupled fluorogenic reporter, 485/531; O75604; AID 463254; 0.01% of 330,000 active;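 also: potency is read from the fitted curve at half-maximal effect; plate controls were DMSO wells for no effect and full inhibition by NEM control for full effect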
#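 USP2 core (10nM final) preincubated 30min RT with compound in 20mM Tris-HCl pH 8.0, 2mM CaCl2, 2mM beta-mercaptoethanol, 0.05% CHAPS; 25nM Ub-CHOP2 plus 25nM reporter substrate added, fluorescence (Ex485/Em531) read after 60min.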
# USP1-UAF1 inh: USP1/UAF1 (human) deubiquitinase inhibition; Potency, µM (series often up to 57.1 µM), for inactives: at the highest dose activity change, negative = inhibition, hits mostly inhibitors; recombinant USP1/UAF1, Ub-Rhodamine cleavage fluorescence; AID 743255; O94782; 0.23% of 390,000 active; also: potency is read from the fitted curve at half-maximal effect; nearly all actives have a fitted effect of over 60% in size
#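 In this screen, compounds sit with the deubiquitinase complex (1nM) for 15 min at room temperature before Ub-Rho is added at 150nM final. Fluorescence rise is then followed for 6 reads every 60 seconds.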
# Coupling enz: counter-screen for Giardia aldolase inhibitors: coupling enzyme system; coupling enzyme system counterscreen, AmpLite Red fluorescence; activity change, negative = inhibition, % at 58.2 µM, hits read low; 0.67% of 290,000 active; AID 2472; in the data active = activity change below about -30%
#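 Fluorescence at 525 nm excitation and 598 nm emission measured inhibition of the coupled detection system without aldolase. Compounds (at 57.5 uM final) were preincubated 10 min at room temperature with coupling enzyme reagent before a 20 min substrate/AmpLite Red step.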
# Numbers without * were called inactive; ? = inconclusive; . = no result shown. Unless noted, calls follow the shape of the dose curve; as a rule, active = well fitted curve in the direction sought with a large enough effect; inconclusive = small, poorly fitted or top-dose-only effect, or another doubt; inactive = no such curve, though single readings can be large; an effect the other way counts as inactive or inconclusive. Unless noted, % is scaled to controls: 0 for no effect and ±100 for the full control effect.
SMILES,GALK inh,PLK1 PBD inh,VDR inhibitor,USP2a inh,USP1-UAF1 inh,Coupling enz
Cc1oc2ccc(OS(C)(=O)=O)cc2c1C(=O)OC(C)C,0%,19µM*,?,4%,-17%,1
COC(=O)c1sccc1NC(=O)Cn1nnc(-c2ccc(C)cc2)n1,1%,-3%,0%,2%,-10%,6
COc1ccc(NC(=O)C(C2CC2)n2c(=O)c(-c3ccco3)nc3ccccc32)cc1 (stereo unspecified),.,-8%,.,.,.,.
O=C(Nc1ccc(O)cc1)/C(=C\C=C\c1ccccc1)NC(=O)c1ccccc1,3%,-15%,-18%,0%,-1%,-1
CCOC(=O)/C=C(C)/C=C/C=C(C)/C=C/c1c(C)cc(OC)c(C)c1C,.,.,-7%,.,.,.
O=C(c1cc2ncccn2n1)N1CCc2c([nH]c3ccccc23)C1c1ccccc1F (stereo unspecified),-1%,-16%,-8%,2%,-21%,-3
N#Cc1c(NC(=O)CCCC(=O)O)sc2c1CCCCC2,2%,-13%,-5%,1%,-12%,-5
O=C(c1cccs1)N(Cc1ccco1)c1ccc(O)cc1,.,.,0%,.,.,.
Cc1ccc(NC(=S)Nc2ccccn2)cc1C,5%,-19%,-5%,0%,-17%,1
Cc1ccc(C2=C(O)c3ccccc3C(=O)C2=O)cc1,-4%,2%,3%,1%,-15%,-14
O=C(NCc1ccc(Cl)cc1)C1CCCN1C(=O)Nc1ccccc1 (stereo unspecified),0%,-3%,0%,1%,-2%,3
O=C(Nc1ccccc1)c1sc2cc(C(F)(F)F)cnc2c1-c1cccs1,2%,3µM*,?,-1%,-22%,0
Clc1ccc(SCCCCN2CCNCC2)cc1,0%,24µM*,-11%,-3%,-17%,1
CCCCN(CC)Cc1c(O)ccc2c(-c3ccccc3)cc(=O)oc12,.,27µM*,-13%,-2%,?,-5
CCC(Cc1ccccc1)NC(=O)C1CCN(c2nn3c(=O)cc(C)nc3s2)CC1 (stereo unspecified),-3%,-8%,-2%,-1%,4%,1
Cc1ccc(OCC(=O)N2CCN(C(=O)c3ccc([N+](=O)[O-])cc3)CC2)cc1,2%,-9%,-13%,-6%,-13%,3
CC(C)(C)C1CCc2c(sc(N)c2C(N)=O)C1 (stereo unspecified),5%,?,79µM*,-1%,-24%,-19
CCCCc1ccc(NC(=S)Nc2ccc(Nc3ccc(OC)cc3)cc2)cc1,-4%,15µM*,-28%,-6%,-2%,-12
CCNC(=S)N(CCc1c(C)[nH]c2ccc(F)cc12)Cc1cccnc1,-2%,19µM*,-29%,2%,-18%,0
COc1cc(/C=N/n2cnnc2)ccc1OC(=O)c1cccnc1,0%,7.5µM*,?,1%,-3%,-3
CCCC(=O)Nc1sc(C(=O)OC)c(C)c1C(N)=O,0%,21µM*,-17%,3%,-13%,0
COc1cc2c(=O)n(CCC(=O)NCC3CCCO3)c(=O)n(CC(=O)Nc3ccc(C)c(C)c3)c2cc1OC (stereo unspecified),-2%,0%,13%,0%,?,2
COc1ccc(NS(=O)(=O)c2ccc(NC(C)=O)cc2)c(OC)c1,2%,24µM*,?,4%,4%,2
CN(C1=C(NC(=O)c2ccc(Cl)cc2)C(=O)c2ccccc2C1=O)c1ccccc1,5%,10%,-14%,0%,-10%,-55*
O=Cc1ccccc1OCCOc1ccc([N+](=O)[O-])cc1,-2%,27µM*,?,1%,-22%,3
Cc1ccc(SCC(Cc2ccccc2)N2CCN(CC(C)C)CCC2=O)cc1 (stereo unspecified),.,.,-21%,.,.,-5
O=Cc1ccc(Sc2nnc(-c3ccccc3)o2)c([N+](=O)[O-])c1,1%,?,79µM*,1%,-19%,-14
O=C(Nc1sc2c(c1C(=O)O)CCCC2)c1ccc(Cl)cc1,-9%,-22%,-17%,1%,-21%,-36*
CCOc1cc(/C=N/O)ccc1OCc1ccc(F)cc1,1%,24µM*,50µM*,-4%,-12%,-4

# Compound activity from PubChem BioAssay.
